# In paper PMC11062922 (Nature Chemical Biology, 2023):
# Like-named read-outs stand apart in the source and are kept apart here.
# Columns and labels:
# RIPK2 = system: RIPK2; design: species or system human, MV4-11 + K-562 + COLO205 + SK-N-BE2 + OVCAR-8; settings: read-out: apparent Kd; compound concentrations: 100 nM and 1000 nM (sheet 'Samples'), CATDS: 1; n = 1
# TAOK1 = system: TAOK1; design: species or system human, MV4-11 + K-562 + COLO205 + SK-N-BE2 + OVCAR-8; settings: read-out: apparent Kd; compound concentrations: 100 nM and 1000 nM (sheet 'Samples'), CATDS: 1; n = 1
# PRKD2 = system: PRKD2; design: species or system human, MV4-11 + K-562 + COLO205 + SK-N-BE2 + OVCAR-8; settings: read-out: apparent Kd; compound concentrations:100 nM and 1000 nM (sheet 'Samples'); n = 1
# PRKD3 = system: PRKD3; design: species or system human, MV4-11 + K-562 + COLO205 + SK-N-BE2 + OVCAR-8; settings: read-out: apparent Kd; compound concentrations:100 nM and 1000 nM (sheet 'Samples'); n = 1
# TGFBR2 [1] = system: TGFBR2; design: species or system human, MV4-11 + K-562 + COLO205 + SK-N-BE2 + OVCAR-8; settings: read-out: apparent Kd; compound concentrations:100 nM and 1000 nM (sheet 'Samples'); n = 1
# SLK = system: SLK; design: species or system human, MV4-11 + K-562 + COLO205 + SK-N-BE2 + OVCAR-8; settings: read-out: apparent Kd, n = 1
# ADCK3 = settings: read-out: apparent Kd, n = 1
# NQO1 = settings: read-out: apparent Kd, n = 1
# STK26 = settings: read-out: apparent Kd, n = 1
# TESK1 = settings: read-out: apparent Kd, n = 1
# TGFBR2 [2] = settings: read-out: apparent Kd, n = 1
# RIOK2 = system: RIOK2; design: species or system human, MV4-11 + K-562 + COLO205 + SK-N-BE2 + OVCAR-8; settings: read-out: apparent Kd; compound concentrations: 100 nM and 1000 nM (sheet 'Samples'), CATDS: 1; n = 1
# PKN2 = system: PKN2; design: species or system human, MV4-11 + K-562 + COLO205 + SK-N-BE2 + OVCAR-8; settings: read-out: apparent Kd; compound concentrations:100 nM and 1000 nM (sheet 'Samples'); n = 1
# RPS6KB1 = system: RPS6KB1; design: species or system human, MV4-11 + K-562 + COLO205 + SK-N-BE2 + OVCAR-8; settings: read-out: apparent Kd; compound concentrations:100 nM and 1000 nM (sheet 'Samples'); n = 1
# [3] = compound concentrations:100 nM and 1000 nM (sheet 'Lestaurtinib' of Supplementary Table 1),run:Lestaurtinib_02584_R3,Plate:MR017
compound,measurement,setting,value
CNC(=O)c1cncc(/C=C/c2ccccc2C)c1 [GW445015X],potency estimated from few doses,RIPK2,795 nM
O=C(NCCNc1ccnc(Nc2ccc(F)cc2)n1)Nc1ccc2c(c1)OCO2 [GSK1379882A],potency estimated from few doses,TAOK1,1250 nM
Cc1cccc(-c2n[nH]cc2-c2ccc3ncccc3n2)n1 [GW786460X],potency estimated from few doses,PRKD2,465 nM
same,potency estimated from few doses,PRKD3,640 nM
same,potency estimated from few doses,TGFBR2 [1],112 nM
O=C1NC(=O)C(c2ccccc2Cl)=C1Nc1cccc(O)c1 [SB-390527],potency estimated from few doses,"SLK; compound concentrations: 100 nM and 1000 nM (sheet 'Samples'), CATDS: 1",1140 nM
COc1cc2ncn(-c3cc(OCC4CCCO4)c(C(N)=O)s3)c2cc1OC (stereo not drawn) [GSK204607A],potency estimated from few doses,"SLK; compound concentrations: 100 nM and 1000 nM (sheet 'Samples'), CATDS: 0.28828322823587899",1160 nM
Lestaurtinib,potency estimated from few doses,"ADCK3; compound concentrations:100 nM and 1000 nM (sheet 'Lestaurtinib' of Supplementary Table 1),run:Lestaurtinib_02364_R1,Plate:MR002",1630 nM
same,potency estimated from few doses,"ADCK3; compound concentrations:100 nM and 1000 nM (sheet 'Lestaurtinib' of Supplementary Table 1),run:Lestaurtinib_02422_R1,Plate:MR006",80.8 nM
same,potency estimated from few doses,"ADCK3; compound concentrations:100 nM and 1000 nM (sheet 'Lestaurtinib' of Supplementary Table 1),run:Lestaurtinib_02437_R3,Plate:MR007",474 nM
same,potency estimated from few doses,"ADCK3; compound concentrations:100 nM and 1000 nM (sheet 'Lestaurtinib' of Supplementary Table 1),run:Lestaurtinib_02572_R1,Plate:MR015",1620 nM
same,potency estimated from few doses,"NQO1; compound concentrations:100 nM and 1000 nM (sheet 'Lestaurtinib' of Supplementary Table 1),run:Lestaurtinib_02438_R3,Plate:MR008",1600 nM
same,potency estimated from few doses,"NQO1; compound concentrations:100 nM and 1000 nM (sheet 'Lestaurtinib' of Supplementary Table 1),run:Lestaurtinib_02765_R1,Plate:MR026",1440 nM
same,potency estimated from few doses,"NQO1; compound concentrations:100 nM and 1000 nM (sheet 'Lestaurtinib' of Supplementary Table 1),run:Lestaurtinib_03172_R1,Plate:MR031",1700 nM
same,potency estimated from few doses,"STK26; compound concentrations:100 nM and 1000 nM (sheet 'Lestaurtinib' of Supplementary Table 1),run:Lestaurtinib_02407_R1,Plate:MR005",1700 nM
same,potency estimated from few doses,"STK26; compound concentrations:100 nM and 1000 nM (sheet 'Lestaurtinib' of Supplementary Table 1),run:Lestaurtinib_02473_R3,Plate:MR010",2250 nM
same,potency estimated from few doses,STK26; [3],2350 nM
same,potency estimated from few doses,"TESK1; compound concentrations:100 nM and 1000 nM (sheet 'Lestaurtinib' of Supplementary Table 1),run:Lestaurtinib_02482_R3,Plate:MR011",1960 nM
same,potency estimated from few doses,"TESK1; compound concentrations:100 nM and 1000 nM (sheet 'Lestaurtinib' of Supplementary Table 1),run:Lestaurtinib_02487_R1,Plate:MR012",1310 nM
same,potency estimated from few doses,TESK1; [3],1960 nM
same,potency estimated from few doses,"TESK1; compound concentrations:100 nM and 1000 nM (sheet 'Lestaurtinib' of Supplementary Table 1),run:Lestaurtinib_02748_R2,Plate:MR024",994 nM
same,potency estimated from few doses,"TGFBR2 [2]; compound concentrations:100 nM and 1000 nM (sheet 'Lestaurtinib' of Supplementary Table 1),run:Lestaurtinib_02443_R3,Plate:MR009",1570 nM
same,potency estimated from few doses,"TGFBR2 [2]; compound concentrations:100 nM and 1000 nM (sheet 'Lestaurtinib' of Supplementary Table 1),run:Lestaurtinib_03172_R3,Plate:MR031",2210 nM
same,potency estimated from few doses,"TGFBR2 [2]; compound concentrations:100 nM and 1000 nM (sheet 'Lestaurtinib' of Supplementary Table 1),run:Lestaurtinib_03252_R2,Plate:MR032",2120 nM
Cl.c1ccc(Oc2ccc(Nc3ncc(-c4ccccc4)o3)cc2)cc1 [GW641155A],potency estimated from few doses,RIOK2,2140 nM
CCn1c(-c2nonc2N)nc2cnc(Oc3cccc(NC(=O)c4ccc(N(C)C)cc4)c3)cc21 [GSK248233A],potency estimated from few doses,PKN2,1780 nM
same,potency estimated from few doses,RPS6KB1,978 nM
O=C1NC(=O)C(c2ccccc2Cl)=C1Nc1cccc(Cl)c1 [SB-342409],potency estimated from few doses,SLK; compound concentrations:100 nM and 1000 nM (sheet 'Samples'),811 nM
Cc1nnc(-c2ccc(C)c(-c3ccc(C(=O)Nc4ccc(NS(C)(=O)=O)cc4)cc3)c2)o1 [GW702865X],potency estimated from few doses,TAOK1,1620 nM
Cc1cc(O)cc(C)c1/C=C/c1cncc(C(=O)OC(C)(C)C)c1 [GW439255X],potency estimated from few doses,RIPK2,437 nM
